In PubChem BioAssay (Tox21) one finds Potency and activity change, negative = cytotoxicity data, which are given here for 40 compounds.

The structures appear in SMILES notation. Records with an inconclusive call do not appear. Where a call stands in place of a potency, no number is given. Active and inactive are the calls of the source. The call rests on the fitted dose curve; in most records, active means well fitted cell-killing curve with a large enough effect in the repeat runs; inconclusive means weak or mixed curves, or effect the other way; inactive means flat fitted curve, though single readings scatter.
Potency means the concentration at half of the fitted maximal effect.

The nature of the experiment: qHTS RealTime-Glo MT Cell Viability Assay in HepG2 cells - 0 hour (AID 1224889). Further: nearly all actives have a fitted effect of over 50% in size. The settings on record: RealTime-Glo luminescence; series mostly up to 76.8 µM. The text has this: U.S. Tox21 Program National Center for Advancing Translational Sciences [NCATS] NIH Chemical Genomics Center [NCGC] U.S. Environmental Protection Agency [EPA] National Institutes of Environmental Health Sciences [NIEHS] National Toxicology Program [NTP] U.S. Food and Drug Administration [FDA] Tox21 Assay Overview: Measure of cell viability is critical in the cell-base assay. Analysis of cell viability is necessary for the characterization of cell responses to cytotoxic drugs and environmental stress. A RealTime-Glo MT Cell Viability Assay to monitor cell viability in real time of continues cell culture during 40 hours of compound treatment was used to screen Tox21 10K library compounds in HepG2 cells. The RealTime-Glo MT Cell Viability Assay is a nonlytic, homogeneous, bioluminescent method to measure cell viability in real time using a simple, plate-based method. The assay involves adding NanoLuc luciferase and a cell-permeant prosubstrate to cells in culture. Viable cells reduce the proprietary prosubstrate to generate a substrate for NanoLuc luciferase. This substrate diffuses from cells into the surrounding culture medium, where it is rapidly used by the NanoLuc Enzyme to produce a luminescent signal. The signal correlates with the number of viable cells, making the assay well suited for cytotoxicity studies.
Tox21 Assay Protocol Summary: The mixture of HepG2 cell suspension and reagents were dispensed at 600cells/6 ul/well in 1536-well tissue culture treated black solid bottom plates using a Multidrop dispenser. After the assay plates were incubated at a 37 C/5% CO2 incubator for 5 hours, 23 nL of compounds dissolved in DMSO, positive and negative controls was transferred to the assay plate by a pintool work station. The plates were incubated at 37 C for 40 hours. The luminescence intensity were measured at 0h, 8h, 16h, 24h, 32h and 40h time points using ViewLux plate reader during compound treatment.
Turning to `c1coc(CNc2ncnc3nc[nH]c23)c1`, the Potency entry was “inactive”.

Regarding `CCO[Si](OCC)(OCC)c1ccccc1`, the Potency entry is “inactive”.

For `C[C@H]1C[C@H]2[C@@H]3CCC4=CC(=O)C=C[C@]4(C)[C@H]3C(=O)C[C@]2(C)[C@@]1(O)C(=O)CO`, the Potency result was “inactive”.

As for `CC/C=C\CCOC(C)OCC` (stereo not given), the Potency entry was “inactive”.

On to `Cc1ccc(C(=O)c2ccccc2)cc1`, for which the Potency result is “inactive”.

Consider `CC(CC=O)CC(C)(C)C` (stereo not given), for which the Potency entry was “inactive”.

`C=CC(=O)OCCCl`: the Potency result was “inactive”.

Consider `Cc1ccnc(NS(=O)(=O)c2ccc(N)cc2)n1`, for which the Potency result is “inactive”.

Regarding `CCCO[Si](OCCC)(OCCC)OCCC`, the Potency entry is “inactive”.

Consider `C=CN1CCCCCC1=O`, for which the Potency result is “inactive”.

Regarding `C=C(C)C(=O)OCC1CCCO1` (stereo not given), the Potency result is “inactive”.

In the case of `CCN1CCOCC1`, the Potency entry was “inactive”.

Regarding `CCOc1c(N2CCOCC2)cnn(C)c1=O`, the Potency result was “inactive”.

Consider `CCOC(=O)OC(C)OC1=C(C(=O)Nc2ccccn2)N(C)S(=O)(=O)c2ccccc21` (stereo not given), for which the Potency entry was “inactive”.

Consider `C=CCCC(=O)O`, for which the Potency entry was “inactive”.

In the case of `NC(CCC(=O)O)C(=O)O` (stereo not given), the Potency result is “inactive”.

For the compound `C[N+](C)(C)CCCCCCCCCC[N+](C)(C)C`, the Potency entry is “inactive”.

Regarding `Nc1ccncc1N`, the Potency entry was “inactive”.

`CC(CO)(CO)[N+](=O)[O-]`: the Potency entry was “inactive”.

For `Cc1onc(-c2c(Cl)cccc2Cl)c1C(=O)Cl`, the Potency result is “inactive”.

Take `CCCC(C)C(=O)OCC` (stereo not given): the Potency result was “inactive”.

Take `CN(C)CCCN(C)CCCN(C)C`: the Potency result was “inactive”.

Regarding `CCN(C=O)CC`, the Potency result is “inactive”.

With `NC(N)=NCCN1CCCCCCC1`, the activity change, negative = cytotoxicity is 0.442% [at 0.29 µM] (inactive).

For the compound `CC1=CCC(O)(C(C)C)CC1` (stereo not given), the Potency entry is “inactive”.

With `CCCCOC(=O)CCC(C)=O`, the Potency entry was “inactive”.

In the case of `OCCc1ccccn1`, the Potency entry is “inactive”.

`[O-][n+]1cccc(CO)c1`: the Potency result is “inactive”.

With `Cc1ccc(C(=O)Nc2ccc(S(=O)(=O)O)c3cc(S(=O)(=O)O)cc(S(=O)(=O)O)c23)cc1NC(=O)c1cccc(NC(=O)Nc2cccc(C(=O)Nc3cc(C(=O)Nc4ccc(S(=O)(=O)O)c5cc(S(=O)(=O)O)cc(S(=O)(=O)O)c45)ccc3C)c2)c1`, the Potency result was “inactive”.

In the case of `CCCOC(=O)CC`, the Potency entry is “inactive”.

With `COc1cc(C)nc(-n2nc(C)cc2OC)n1`, the Potency entry was “inactive”.

In the case of `CC[N+](CC)(CC(=O)Nc1c(C)cccc1C)Cc1ccccc1` (tested in a mixture with another compound), the Potency result is “inactive”.

As to `COC(=O)C1=C(C)NC(C)=C(C(=O)OC(C)C)C1c1cccc2nonc12` (stereo not given), the Potency was 1070 nM (active).

For the compound `C=C[Si](OC(C)=O)(OC(C)=O)OC(C)=O`, the Potency entry is “inactive”.

Turning to `CC(C)(N)C#N`, the Potency result was “inactive”.

For the compound `CC(N)C12CC3CC(CC(C3)C1)C2` (stereo not given), the Potency entry was “inactive”.

For the compound `CCN1C=CN(C)C1C` (stereo not given), the Potency entry is “inactive”.

With `[Ca+2]`, the Potency result was “inactive”.

Turning to `CCN(Cc1ccccc1)c1ccccc1`, the Potency result is “inactive”.

Turning to `O=S(=O)(O)c1cc(O)c(O)c(S(=O)(=O)O)c1`, the Potency entry is “inactive”.
